Laboratory results published in PubChem BioAssay (NCATS).
“And” between values parts separate entries of the source, which are not always exact repeats. Equal values may be shown once. Inconclusive results are not listed. Calls follow the shape of the dose curve; as a rule, active = well fitted activation curve with a large enough effect in the signal ratio, with a control signal flat (not every such curve was filed as active); inconclusive = small, poorly fitted or top-dose-only effect, or effect the other way, or a change in a side signal; inactive = flat fitted curve, though single readings scatter; the % refers to the signal ratio.

Experiment: qHTS Assay for Identification of Small Molecule Agonists for Hypoxia Response Element Signaling Pathway (AID 914); also: % of control where 0% means no effect
Conditions: ME-180 (cervical carcinoma) HRE-bla reporter, beta-lactamase ratio, CoCl2, 17 h; active compounds read high
Method in brief: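 Read-out: CCF4 FRET ratio of 460nm to 530nm emission (excitation 405nm) after 2.5 hours at room temperature, taken from HRE-bla ME-180 cells that had been exposed to compound and EC50 CoCl2 for 17 hours.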

activation, inactive:
COc1ccc(-c2ccc3c(n2)CCCN3C[C@H](O)CN2CCCc3nc(-c4ccc(Br)cc4)ccc32)cc1 17.4% and 18.3%
CCN1C(=O)[C@H]2[C@H]3[C@H](O)[C@H](O)C/C(=N/O[C@@H](C)c4cn([C@H](CO)Cc5ccccc5)nn4)[C@@H]3CC[C@@H]2C1=O 1.7%
CCCNC(=O)OC[C@@H]1O[C@H](CCON=C(C)C)C=C[C@@H]1Oc1ccc(OC)cc1 -3.17%
C/C(CCN1CCc2nc(-c3ccccc3)c(-c3ccccc3)cc2C1)=N\O[C@@H](C)c1cn([C@H](CO)Cc2ccccc2)nn1 -1.74% and -5.69%
COc1ccc(COC(=O)N/N=C2/C[C@@H](O)[C@@H](O)[C@@H]3[C@@H]4C(=O)N(c5cccc(Oc6ccccc6)c5)C(=O)[C@H]4CC[C@@H]23)cc1 -7.26%
CO[C@H]1COC(=O)C/C=C\[C@@H](C)COC(=O)[C@@H](OCc2ccccc2)/C=C\[C@@H]1C -3.25%
C/C(CCN1CCCCc2nc(C)c(C)cc21)=N\OC[C@@H](C)[C@H](OCc1ccccc1)C(C)C 5.09%
CC(C)=CCC/C(C)=C/CO/N=C1/[C@H]2O[C@@H]2[C@@H](O)[C@H]2[C@H]1CCn1c(=O)n(Cc3cc4c(cc3Cl)OCO4)c(=O)n12 3.23%
C/C(CCN1CCc2nc(-c3ccccc3)c(-c3ccccc3)cc2C1)=N\O[C@@H](C)CN1CCCc2nc(C)c(C)cc21 24.9%
C/C(CCN1CCc2nc(-c3ccccc3)c(-c3ccccc3)cc2C1)=N\O[C@@H](C)c1cc(-c2c(C)cc(C)cc2C)no1 20.9%
C#CCCCO/N=C1/C[C@@H](O)[C@@H](O)[C@@H]2[C@@H]3C(=O)N(C4CCCCC4)C(=O)[C@H]3CC[C@H]12 7.1%
